In PubChem BioAssay (Tox21):
Records with an inconclusive call do not appear. Where a call stands in place of a potency, no number is given. Values without a mark were called inactive. Calls of active or inactive are those of the source. Calls come from the whole dose curve; as a rule, active = well fitted cell-killing curve with a large enough effect in the repeat runs; inconclusive = weak or mixed curves; inactive = flat fitted curve, though single readings scatter.

Test: qHTS RealTime-Glo MT Cell Viability Assay in HepG2 cells - 32 hour (AID 1224877); note: nearly all actives have a fitted effect of over 55% in size
Details: RealTime-Glo luminescence; series mostly up to 76.8 µM
Description: U.S. Tox21 Program National Center for Advancing Translational Sciences [NCATS] NIH Chemical Genomics Center [NCGC] U.S. Environmental Protection Agency [EPA] National Institutes of Environmental Health Sciences [NIEHS] National Toxicology Program [NTP] U.S. Food and Drug Administration [FDA] Tox21 Assay Overview: Measure of cell viability is critical in the cell-base assay. Analysis of cell viability is necessary for the characterization of cell responses to cytotoxic drugs and environmental stress. A RealTime-Glo MT Cell Viability Assay to monitor cell viability in real time of continues cell culture during 40 hours of compound treatment was used to screen Tox21 10K library compounds in HepG2 cells. The RealTime-Glo MT Cell Viability Assay is a nonlytic, homogeneous, bioluminescent method to measure cell viability in real time using a simple, plate-based method. The assay involves adding NanoLuc luciferase and a cell-permeant prosubstrate to cells in culture. Viable cells reduce the proprietary prosubstrate to generate a substrate for NanoLuc luciferase. This substrate diffuses from cells into the surrounding culture medium, where it is rapidly used by the NanoLuc Enzyme to produce a luminescent signal. The signal correlates with the number of viable cells, making the assay well suited for cytotoxicity studies.
Tox21 Assay Protocol Summary: The mixture of HepG2 cell suspension and reagents were dispensed at 600cells/6 ul/well in 1536-well tissue culture treated black solid bottom plates using a Multidrop dispenser. After the assay plates were incubated at a 37 C/5% CO2 incubator for 5 hours, 23 nL of compounds dissolved in DMSO, positive and negative controls was transferred to the assay plate by a pintool work station. The plates were incubated at 37 C for 40 hours. The luminescence intensity were measured at 0h, 8h, 16h, 24h, 32h and 40h time points using ViewLux plate reader during compound treatment.
Potency is the fitted concentration of half-maximal effect.

Structure (SMILES)	Potency	activity change, negative = cytotoxic
COc1cc(Cl)c(OC)cc1Cl	inactive	–
O=Cc1ccc2c(c1)OCO2	inactive	–
CCOP(=O)(OCC)O/C(=C/Cl)c1ccc(Cl)cc1Cl	inactive	–
C[C@]12CC[C@H]3[C@@H](CCC4=CC(=O)CC[C@@H]43)[C@@H]1CC[C@@H]2OC(=O)CCC1CCCCC1	inactive	–
Clc1ccc(C(OCCN2CCCCC2)c2ccccc2)cc1 (stereo not given)	inactive	–
Nc1nc(N)nc(N)n1	inactive	–
CCCCN=C=O	inactive	–
CNP(=O)(OC)Oc1ccc(C(C)(C)C)cc1Cl (stereo not given)	inactive	–
Nc1nc(=S)[nH][nH]1	inactive	–
C[N+](C)(C)CCCl	inactive	–
O=C(C(Cl)(Cl)Cl)C(Cl)(Cl)Cl	inactive	–
O=C(Nc1ccccc1)Nc1cnns1	inactive	–
O=C(NC(=O)c1c(F)cccc1F)Nc1ccc(OC(F)(F)C(F)OC(F)(F)F)c(Cl)c1 (stereo not given)	inactive	–
CCn1cc[n+](C)c1	inactive	–
CC1CC(CC2CCC(N)C(C)C2)CCC1N (stereo not given)	inactive	–
Cl/C=C\C[N+]12CN3CN(CN(C3)C1)C2	inactive	–
CN(N=O)c1ccc([N+](=O)[O-])cc1	inactive	–
C=CCOC(C)=O	inactive	–
C=CC(=O)OC(C)(C)C	inactive	–
CC1C(=O)C[C@]2(C(C)C)C[C@H]12 (stereo not given in full)	inactive	–

Structure (SMILES)	Potency	activity change, negative = cytotoxic
O=C(O)c1ccccc1C(=O)Nc1cccc2ccccc12	inactive	–
CC(=O)CCC(C)=O	inactive	–
CO[C@@H]1[C@H](OC(=O)NC(=O)CCl)CC[C@]2(CO2)[C@H]1[C@@]1(C)O[C@@H]1CC=C(C)C	–	1.26% [at 15.8 µM]
COP(=S)(OC)Oc1ccc([N+](=O)[O-])cc1Cl	inactive	–
CC(C)(C)C(O)C(Oc1ccc(Cl)cc1)n1cncn1 (stereo not given)	inactive	–
Clc1cc(Cl)c(Cl)c(Cl)c1	inactive	–
OCCCBr	inactive	–
CCc1ccc(C(=O)NN(C(=O)c2cc(C)cc(C)c2)C(C)(C)C)cc1	inactive	–
c1ccoc1	inactive	–
CCOP(=S)(OCC)SCn1nnc2ccccc2c1=O	inactive	–
CC[C@H]1C[C@H]2[C@@H]3CCC4=CC(=O)CC[C@@H]4[C@H]3CC[C@]2(C)[C@H]1O	inactive	–
NC(=O)CI	9.86 µM (active)	–
CC(C)(Cl)[N+](=O)[O-]	inactive	–
NCCCNCCCN	inactive	–
C=CCC1([C@H](C)CCC)C(=O)NC(=O)NC1=O	inactive	–
O=C(O)C(F)(F)C(F)(F)C(F)(F)C(F)(F)C(F)(F)C(F)(F)C(F)(F)C(F)(F)C(F)(F)F	inactive	–
ClCc1cccc(Cl)c1	inactive	–
CC(=O)[C@H]1CC[C@H]2[C@@H]3CC[C@H]4C[C@](C)(O)CC[C@]4(C)[C@H]3CC[C@]12C	inactive	–
COC1=CC(=O)O[C@@H](CCc2ccccc2)C1	inactive	–
CO/C=C(/C(=O)OC)c1ccccc1COc1cccc(C(F)(F)F)n1	inactive	–
